Compounds with a hit are over-represented: about 4.7% of the library has one in this group of screens.
D1 potentiator: human D1 dopamine receptor positive modulation | P21728 | HEK293 TREx D1 cells, calcium flux, dopamine EC20 potentiation | potentiation, % at 10 µM | actives 0.036% (n = 360,000); in the data active means potentiation above about 30%
Target sequence (P21728 whole entry, looked up): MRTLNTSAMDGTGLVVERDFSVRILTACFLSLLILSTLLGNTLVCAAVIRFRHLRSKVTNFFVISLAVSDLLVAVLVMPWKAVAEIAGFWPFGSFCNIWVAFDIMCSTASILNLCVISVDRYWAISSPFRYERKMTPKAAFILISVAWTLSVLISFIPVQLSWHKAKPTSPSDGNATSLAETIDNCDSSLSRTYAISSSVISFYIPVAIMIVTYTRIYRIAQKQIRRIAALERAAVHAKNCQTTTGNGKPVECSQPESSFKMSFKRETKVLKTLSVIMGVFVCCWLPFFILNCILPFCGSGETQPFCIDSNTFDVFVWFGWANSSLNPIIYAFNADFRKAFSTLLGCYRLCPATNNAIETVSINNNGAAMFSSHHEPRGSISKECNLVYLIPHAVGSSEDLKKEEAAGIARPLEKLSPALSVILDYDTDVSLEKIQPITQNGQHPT
D1 antagonist: antagonists of human D1 dopamine receptor; P21728; HEK293 TREx D1 cells, calcium flux, dopamine EC80; stronger effect = lower value; activity change, negative = inhibition, % at 10 µM; actives 3.2% (n = 360,000); in the data active means activity change below about -30%
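After overnight tetracycline induction at 30 C, force-coupled D1 HEK293 cells took up a no-wash calcium dye at room temperature. Compounds were added and monitored 180 s, and the response to EC80 dopamine was then recorded.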
D1 ag: agonists of human D1 dopamine receptor; HEK293 T-REx D1 cells, calcium flux, agonist mode; actives 1% (n = 360,000); activation, % at 2 µM
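Inducible HEK293 T-REx D1 cells, force-coupled to calcium signalling, were plated at 4000 cells/well with tetracycline and held overnight at 30 C. After no-wash calcium dye loading, compound-evoked calcium rise over 180 s flagged agonists.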
TRHR PAM: allosterically enhances the human TRH receptor | P34981 | TRHR cells, fluo-8 calcium fluorescence, EC20 TRH enhancement | enhancement, % at 2 µM | actives 0.66% (n = 360,000) | AID 493056; in the data active means enhancement above about 30%
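TRHR-expressing cells loaded with fluo-8 calcium dye were read kinetically (ex 480/em 530) during compound addition, then stimulated with an EC20 of TRH (10 nM final). Enhancement of the Gq-mediated intracellular calcium response was scored.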
TRHR ag: activates the human TRH receptor; AID 493084; actives 0.18% (n = 360,000); activation, % at 2 µM; TRHR cells, calcium flux fluo-8, FDSS agonist mode
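Fluo-8-loaded TRHR cells; 10 s baseline, compound added, kinetic Ca2+ fluorescence read 1/s, agonist mode.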
Numbers stand for hits; . = inactive; / = no result shown. Unless noted, no stated cut-off is given here; in the data, active means activation above about 30%; inactive means the rest.

SMILES	D1 potentiator	D1 antagonist	D1 ag	TRHR PAM	TRHR ag
Cc1ccc(NC(=O)c2ccc(F)c(S(=O)(=O)NCCc3ccccc3)c2)cc1F	.	-30.2	.	.	.
O=C(Cc1cccs1)N1CCN(S(=O)(=O)c2ccccc2)CC1	.	.	.	.	.
COc1ccc(NC(=O)CSc2ccccn2)cc1OC	.	.	.	.	.
CN(C(=O)CSc1cn(CC(=O)N2CCCCC2)c2ccccc12)c1ccccc1	.	.	.	.	.
COc1ccc(C(NC(=O)c2ccc(F)cc2)c2ccccc2)cc1 (stereo not drawn)	.	.	.	.	.
CNc1c(NS(=O)(=O)c2ccc(Cl)s2)c(=O)oc2ccccc12	.	.	.	.	.
COc1ccc(CN2CCN(C(=O)CCC(=O)Nc3nnc(CC(C)C)s3)CC2)cc1F	.	.	36	.	.
CCOC(=O)/C(C#N)=C\c1cn(C)c2ccccc12	.	-32	.	.	.
CC(C)Oc1ccc(CNC(=O)c2cnc3sc(N4CCCCCC4)nn3c2=O)cc1	.	.	.	.	.
CNC(=O)C(=O)NCCC1CCCCN1S(=O)(=O)c1cccs1 (stereo not drawn)	.	.	.	.	.
C=CCNc1nc(N)c(C(=C(C#N)C#N)c2ccc(Br)cc2)s1	.	-31.5	.	.	.
CCOC(=O)c1cccc(NS(=O)(=O)c2cc3c(cc2C)NC(=O)CO3)c1	.	-46.4	.	.	.
O=C(CCC(=O)OCC(=O)c1ccccc1)Nc1cccc(Cl)c1	.	.	.	.	.
CCOc1cccc(C(=O)Nc2ccncc2)c1	.	-32.1	.	.	.
Cc1ccc(C(=O)Nc2ccc3oc(-c4ccccc4C)nc3c2)cc1	.	.	.	.	.
CC(Sc1nc2ccccc2s1)C(=O)c1c(N)n(C)c(=O)n(C)c1=O (stereo not drawn)	.	-42	.	.	.
CN1CCN(C(=O)Nc2cccc(Cl)c2)c2cccnc21	.	.	47	.	.
OC(COc1ccc2cc(Br)ccc2c1)CN1CCN(c2ccccn2)CC1 (stereo not drawn)	.	.	.	.	.
Cc1ccnc(NC(=O)c2c(C)oc3ncn(CC(C)C)c(=O)c23)c1	.	.	.	.	.
CC(=O)Nc1ccc(-c2ccc(NC(C)=O)c(O)c2)cc1O	.	-32	.	.	.
COc1ccc(NC(=S)N2CCN(Cc3ccccc3)CC2)cc1	.	.	.	33	.
Cc1ccc(C(=O)OCC(=O)N2CCCC2)cc1	.	-56	.	.	.
CCN(CC)CCNC(=O)c1ccc(NC(=O)c2ccc(Cl)c(S(=O)(=O)N3CCCCCC3)c2)cc1	.	-46.8	.	.	.
COc1ccc(CNC(=O)COc2cc3c(c4oc(=O)cc(C)c24)CCC(C)(C)O3)cc1OC	.	-31	.	.	.
CCOc1ccccc1NC(=O)Cn1c(=O)n(C(C)C)c(=O)c2oc3ccccc3c21	.	.	.	.	.
SMILES	D1 potentiator	D1 antagonist	D1 ag	TRHR PAM	TRHR ag
CS(=O)(=O)Nc1ccccc1C(=O)Nc1cccc(Cl)c1	.	-33	38	.	.
COc1cccc(-c2oc3ccc(C)cc3c(=O)c2O)c1	.	.	61	.	.
CCc1ccc(NC(=O)CC2C(=O)N(c3cccc(C)c3)C(=O)N2CCC(C)C)cc1 (stereo not drawn)	.	.	.	.	.
Cc1cc(C)nc(SCC(=O)OCC(=O)Nc2nc3ccccc3s2)n1	.	.	31	.	.
COc1ccc(N(CC(=O)Nc2c(C)n(C)n(-c3ccccc3)c2=O)S(=O)(=O)c2ccc(C)cc2)cc1	.	.	.	30	.
COc1ccc(NC(=O)c2cc(S(=O)(=O)N3CCc4ccccc43)cn2C)cc1	.	.	.	.	.
N#C/C(=C\c1ccc(C(=O)O)cc1)c1ccccn1	.	.	.	.	.
Cc1cc(C(=O)Cn2nnc3ccccc3c2=O)c(C)n1-c1ccccc1F	.	-53.3	.	.	.
CCOc1ccccc1/C=N/NC(=O)Cc1csc(Nc2cccc(C(F)(F)F)c2)n1	.	.	.	.	.
COc1cccc(-c2c(C(=O)N/N=C(\C)c3ccco3)nnn2-c2nonc2N)c1	.	.	47	.	.
Clc1ccc(OCCCCCN2CCCC2)c(Br)c1	.	.	73	.	.
O=C(O)c1ccc(NS(=O)(=O)c2ccc3c(c2)C2C=CCC2C(c2ccccc2F)N3)cc1 (stereo not drawn)	.	-35	.	.	.
Cc1ccc(NC(=O)N2CCN(c3nnc(C)c4c(C)n(-c5ccccc5)nc34)CC2)c(Cl)c1	.	.	.	.	.
CC(=O)c1ccc(NC(=O)c2noc3c2CSc2ccccc2-3)cc1	.	.	.	.	.
Cc1ccc(CCNC(=O)c2c[nH]c3ccc(S(=O)(=O)Nc4cccc(C(F)(F)F)c4)cc3c2=O)cc1	.	.	.	.	.
COc1ccc(S(=O)(=O)c2c(Nc3c(C)cccc3C)sc(C(=O)c3ccc(F)cc3)c2N)cc1	.	.	52.2	.	.
Cc1ccc(-c2nnn3c2nc(NCCc2ccccc2)c2ccccc23)cc1	.	.	.	.	.
CNCCCOc1ccc(C(C)(C)c2ccccc2)cc1	.	.	53	.	.
CCC1CCCCN1S(=O)(=O)c1ccc(C(=O)Nc2sc3c(c2C(=O)NC)CCC3)cc1 (stereo not drawn)	.	.	.	.	.
Cc1ccc2c(c1)C(c1ccc(F)cc1)N(C(=O)COc1ccc(Cl)cc1Cl)CC(=O)N2 (stereo not drawn)	.	.	.	.	.
Cc1cccc(C)c1NC(=O)CSc1nc2ncccc2o1	.	.	.	.	.
CCC(=O)NC(c1cccc(C)c1)c1cc(Cl)c2cccnc2c1O (stereo not drawn)	.	.	.	.	.
O=C(NNc1ccccc1)/C(=C\c1cccnc1)NC(=O)c1ccccc1	.	.	.	.	.
C/C(=N\N=C1\NC(=O)CC(C(=O)O)S1)c1ccc(F)cc1 (stereo not drawn)	.	.	.	.	.
CC(C)Sc1nc2c(c(=O)[nH]1)C(c1cccs1)C1=C(CC(C)(C)CC1=O)N2 (stereo not drawn)	.	.	.	33	.
Cc1nn(C)cc1CNC(=O)COc1ccc(Cl)cc1Cl	.	-32.8	.	.	.
COc1ccc(N2CCN(C(=S)Nc3cccc(C)c3)CC2)cc1	.	-41	.	.	.
O=C(NCc1cccc(Cl)c1)c1cccn1-c1nnc(N2CCCC2)s1	.	.	.	.	.
O=C(NC(=S)Nc1ccccc1Br)c1ccc2c(c1)OCO2	.	.	.	.	.
COc1ccc(S(=O)(=O)n2nc(-n3c(C)ccc3C)c3c(F)cccc32)cc1OC	.	-34.0	.	.	.

Bioassay records from PubChem BioAssay.
